Source: PubChem BioAssay (NCATS)
Records with an inconclusive call do not appear. Entries that show only a call come without a potency. Unmarked numbers belong to inactive results. The source made the active and inactive calls. Calls follow the shape of the dose curve; as a rule, active = well fitted curve in the direction sought with a large enough effect; inconclusive = small, poorly fitted or top-dose-only effect, or another doubt; inactive = no such curve, though single readings can be large; an effect the other way counts as inactive or inconclusive.

biological target: Cytochrome P450 3A7 (Homo sapiens) (UniProt P24462); assay: Cytochrome P450 family 3 subfamily A member 7 (CYP3A7) small molecule antagonists: luciferase biochemical qHTS assay (AID 1963596); settings: P450-Glo CYP3A7 enzyme luminescence, 1 h; series mostly up to 57.4 µM; also: nearly all actives have a fitted effect of over 40% in size
Sequence (P24462 whole entry, looked up): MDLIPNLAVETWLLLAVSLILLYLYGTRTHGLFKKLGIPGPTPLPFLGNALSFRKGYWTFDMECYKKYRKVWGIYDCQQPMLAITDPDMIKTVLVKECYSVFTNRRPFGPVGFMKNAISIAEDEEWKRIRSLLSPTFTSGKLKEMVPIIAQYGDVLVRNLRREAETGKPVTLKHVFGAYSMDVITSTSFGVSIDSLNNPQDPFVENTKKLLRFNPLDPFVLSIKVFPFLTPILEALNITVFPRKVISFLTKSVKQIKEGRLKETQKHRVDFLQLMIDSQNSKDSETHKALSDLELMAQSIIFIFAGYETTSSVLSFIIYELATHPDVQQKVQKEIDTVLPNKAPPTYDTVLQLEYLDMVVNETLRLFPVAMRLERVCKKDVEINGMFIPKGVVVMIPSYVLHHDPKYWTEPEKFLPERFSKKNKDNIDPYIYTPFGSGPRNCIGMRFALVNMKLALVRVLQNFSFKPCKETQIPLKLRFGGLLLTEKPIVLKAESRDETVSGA
Summary of the method: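 Luminescence from luciferin released by CYP3A7 from a proluciferin substrate, read 20 min after detection reagent. Compound and enzyme-substrate mix sat 10 min before NADPH regeneration solution; reaction ran 1 h at room temperature.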
Potency is read from the fitted curve at half-maximal effect.

Compound | Potency | activity change, negative = inhibition
Cc1cc(-n2nc3ccc(Cl)cc3n2)c(O)c(C(C)(C)C)c1 | inactive | –
COc1cc(N2CCOCC2)ccc1NC(=O)c1csc(-c2cccnc2)n1 | inactive | –
NC(=O)c1ccccc1O | inactive | –
CCCN1CCC(c2cccc(S(C)(=O)=O)c2)CC1 | inactive | –
COc1cccc(OC)c1-c1ccc(C[C@H](NC(=O)c2c(Cl)cccc2Cl)C(=O)O)cc1 | inactive | –
CCC(=O)N1CCOc2c(cc(-c3ccc(OC)c(OC)c3)cc2OC[C@H]2CCCN(C)C2)C1 | inactive | –
CC(NC(=O)C(O)C(C)C)C(=O)NC1C(=O)N(C)CCc2ccccc21 (stereo not given) | inactive | –
CC(C)c1cc2c(N3CCN(C4=NCC(C)(C)S4)CC3)ncnc2s1 | inactive | –
CN1CCc2nc(C(=O)N[C@@H]3C[C@@H](C(=O)N(C)C)CC[C@@H]3NC(=O)C(=O)Nc3ccc(Cl)cn3)sc2C1 | inactive | –
CCN1CCC[C@@H]1CNC(=O)c1ccc2c(c1)NC(=O)c1cccc(C)c1S2 | 20 µM (active) | –
CNC1CN(c2ccc3c(=O)c(C(=O)O)cn(-c4nccs4)c3n2)CC1OC (stereo not given) | – | 23% [at 11.5 µM]
CC(C)(C)NCC(O)COc1cccc2c1CCCC2=O (stereo not given) | inactive | –
N[C@@H](CC(=O)N1CCn2c(nnc2C(F)(F)F)C1)Cc1[nH]nc2c(F)c(F)ccc12 | inactive | –
Cn1nc(-c2ccc(C(F)(F)F)cc2)nc2c(=O)n(C)c(=O)nc1-2 | inactive | –
CN(C)c1nc(NC2CCC(NC(=O)c3ccc(F)c(F)c3)CC2)nc2ccccc12 (stereo not given) | inactive | –
O=C(Nc1ccc(N2CCC(C(=O)N3CCOCC3)CC2)cc1)c1cnc(Oc2ccccc2)nc1 | inactive | –
COc1ccc(CCCN2CCC(COC(c3ccccc3)c3ccccc3)CC2)cc1 | inactive | –
COc1ccccc1-c1ccc(-c2cn(C(=O)N3CCCCC3Cc3ccccc3)nn2)cc1 (stereo not given) | inactive | –
CC(C)CCC(=O)CC1c2ccccc2C(=O)N1c1ccc2ccc(Cl)nc2n1 (stereo not given) | inactive | –
c1ccc(N2CCN(CCc3nn[nH]n3)CC2)cc1 | inactive | –

Compound | Potency | activity change, negative = inhibition
CCOC(=O)n1ccn(C)c1=S | inactive | –
Cc1onc(-c2ccccc2)c1C(=O)N1CCN(c2ccc([N+](=O)[O-])cc2Cl)CC1 | inactive | –
CN(C)C(=O)C(=O)c1cn(C)c2cc(Cl)c(C(=O)N3CCC(Cc4ccc(F)cc4)CC3)cc12 | inactive | –
C[C@]12C=CC(=O)C=C1CC[C@@H]1[C@@H]2[C@@H](O)C[C@@]2(C)[C@H]1CC[C@]2(O)C(=O)COC(=O)CCC(=O)O | inactive | –
Cc1onc(-c2ccccc2)c1C(=O)N[C@@H]1C(=O)N2[C@@H]1SC(C)(C)[C@@H]2C(=O)O | inactive | –
Cc1cc2sc(NC(=O)Cc3ccccc3)nc2cc1Cl | inactive | –
C[N+]1(CC2COC(c3ccccc3)(c3ccccc3)O2)CCCCC1 (stereo not given) | inactive | –
CCNC(=O)N1CCCN(c2ccc(C(=O)NCCc3ccc(Cl)cc3Cl)cc2NC(=O)c2cccc(Cl)c2)CC1 | inactive | –
Cc1cc(CS(=O)(=O)c2ccccc2)cc(OCc2ccc(CN3CCCC3CO)cc2)c1 (stereo not given) | inactive | –
CCCN1CCC[C@@H](c2cccc(S(C)(=O)=O)c2)C1 | inactive | –
O=C(O)CC1CCC(c2ccc(-c3ccc4nc(C(=O)NCc5ccc(OC(F)(F)F)cc5)cn4c3)cc2)CC1 (stereo not given) | inactive | –
CN1CCN(C2=Nc3ccccc3Nc3ccc(O)cc32)CC1 | inactive | –
CCOc1cc(C(C)(C)C)ccc1C1=NC(C)(c2ccc(Cl)cc2)C(C)(c2ccc(Cl)cc2)N1C(=O)N1CCN(CCCS(C)(=O)=O)CC1 (stereo not given) | 2.82 µM (active) | –
CCOCc1cc(OC)c(-c2ccc(C[C@H](NC(=O)c3c(F)cccc3F)C(=O)O)cc2)c(OC)c1 | inactive | –
CCC[C@H](N[C@@H](C)C(=O)N1[C@H](C(=O)O)C[C@@H]2CCCC[C@@H]21)C(=O)O | inactive | –
COC(=O)c1ccc2c(c1)nc(NC(=O)c1ccccc1)n2CCCc1ccccc1 | inactive | –
CC(CNS(=O)(=O)C(C)C)c1ccc(-c2ccc(C#N)cc2)cc1 (stereo not given) | inactive | –
O=C(NCc1ccccc1)c1ccc2c(=O)n(-c3cccc(C(F)(F)F)c3)c(=S)[nH]c2c1 | inactive | –
CC(C(=O)O)c1ccc(C(=O)c2cccs2)cc1 (stereo not given) | inactive | –
COc1ccc(Sc2ccc(NC(=O)c3ccccc3Cl)cc2C#N)cc1 | inactive | –

tested on: not listed separately; assay: Viability qHTS for spleen associated tyrosine kinase inhibitor (SYKi) drug resistant MV4-11 cells (AID 1963824); settings: SYKi-resistant MV4-11 viability, CellTiter-Glo, 72 h; series mostly up to 45 µM; also: nearly all actives have a fitted effect of over 35% in size
Summary of the method: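 SYK inhibitor-resistant MV4-11 AML cells, 500 per well, added to predispensed compounds and incubated 72 hr at 37 C, 5% CO2. Viability measured by CellTiter-Glo luminescence after 10 min at room temperature.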

Compound | Potency
Cc1cc(-n2nc3ccc(Cl)cc3n2)c(O)c(C(C)(C)C)c1 | inactive
COc1cc(N2CCOCC2)ccc1NC(=O)c1csc(-c2cccnc2)n1 | 0.259 µM (active)
NC(=O)c1ccccc1O | inactive
CCCN1CCC(c2cccc(S(C)(=O)=O)c2)CC1 | inactive
COc1cccc(OC)c1-c1ccc(C[C@H](NC(=O)c2c(Cl)cccc2Cl)C(=O)O)cc1 | inactive
CCC(=O)N1CCOc2c(cc(-c3ccc(OC)c(OC)c3)cc2OC[C@H]2CCCN(C)C2)C1 | 7.31 µM (active)
CC(NC(=O)C(O)C(C)C)C(=O)NC1C(=O)N(C)CCc2ccccc21 (stereo not given) | inactive
CC(C)c1cc2c(N3CCN(C4=NCC(C)(C)S4)CC3)ncnc2s1 | 5.8 µM (active)
CN1CCc2nc(C(=O)N[C@@H]3C[C@@H](C(=O)N(C)C)CC[C@@H]3NC(=O)C(=O)Nc3ccc(Cl)cn3)sc2C1 | inactive
CCN1CCC[C@@H]1CNC(=O)c1ccc2c(c1)NC(=O)c1cccc(C)c1S2 | 20.6 µM (active)
CNC1CN(c2ccc3c(=O)c(C(=O)O)cn(-c4nccs4)c3n2)CC1OC (stereo not given) | 0.376 µM (active)
CC(C)(C)NCC(O)COc1cccc2c1CCCC2=O (stereo not given) | inactive
N[C@@H](CC(=O)N1CCn2c(nnc2C(F)(F)F)C1)Cc1[nH]nc2c(F)c(F)ccc12 | inactive
Cn1nc(-c2ccc(C(F)(F)F)cc2)nc2c(=O)n(C)c(=O)nc1-2 | 4.11 µM (active)
CN(C)c1nc(NC2CCC(NC(=O)c3ccc(F)c(F)c3)CC2)nc2ccccc12 (stereo not given) | 0.82 µM (active)
O=C(Nc1ccc(N2CCC(C(=O)N3CCOCC3)CC2)cc1)c1cnc(Oc2ccccc2)nc1 | inactive
COc1ccc(CCCN2CCC(COC(c3ccccc3)c3ccccc3)CC2)cc1 | 10.3 µM (active)
COc1ccccc1-c1ccc(-c2cn(C(=O)N3CCCCC3Cc3ccccc3)nn2)cc1 (stereo not given) | 14.6 µM (active)
CC(C)CCC(=O)CC1c2ccccc2C(=O)N1c1ccc2ccc(Cl)nc2n1 (stereo not given) | inactive
c1ccc(N2CCN(CCc3nn[nH]n3)CC2)cc1 | inactive

Compound | Potency
CCOC(=O)n1ccn(C)c1=S | inactive
Cc1onc(-c2ccccc2)c1C(=O)N1CCN(c2ccc([N+](=O)[O-])cc2Cl)CC1 | 13 µM (active)
CN(C)C(=O)C(=O)c1cn(C)c2cc(Cl)c(C(=O)N3CCC(Cc4ccc(F)cc4)CC3)cc12 | 8.2 µM (active)
C[C@]12C=CC(=O)C=C1CC[C@@H]1[C@@H]2[C@@H](O)C[C@@]2(C)[C@H]1CC[C@]2(O)C(=O)COC(=O)CCC(=O)O | inactive
Cc1onc(-c2ccccc2)c1C(=O)N[C@@H]1C(=O)N2[C@@H]1SC(C)(C)[C@@H]2C(=O)O | inactive
Cc1cc2sc(NC(=O)Cc3ccccc3)nc2cc1Cl | inactive
C[N+]1(CC2COC(c3ccccc3)(c3ccccc3)O2)CCCCC1 (stereo not given) | 10 µM (active)
CCNC(=O)N1CCCN(c2ccc(C(=O)NCCc3ccc(Cl)cc3Cl)cc2NC(=O)c2cccc(Cl)c2)CC1 | 20.6 µM (active)
Cc1cc(CS(=O)(=O)c2ccccc2)cc(OCc2ccc(CN3CCCC3CO)cc2)c1 (stereo not given) | 14.6 µM (active)
CCCN1CCC[C@@H](c2cccc(S(C)(=O)=O)c2)C1 | 10.3 µM (active)
O=C(O)CC1CCC(c2ccc(-c3ccc4nc(C(=O)NCc5ccc(OC(F)(F)F)cc5)cn4c3)cc2)CC1 (stereo not given) | inactive
CN1CCN(C2=Nc3ccccc3Nc3ccc(O)cc32)CC1 | inactive
CCOc1cc(C(C)(C)C)ccc1C1=NC(C)(c2ccc(Cl)cc2)C(C)(c2ccc(Cl)cc2)N1C(=O)N1CCN(CCCS(C)(=O)=O)CC1 (stereo not given) | 9.2 µM (active)
CCOCc1cc(OC)c(-c2ccc(C[C@H](NC(=O)c3c(F)cccc3F)C(=O)O)cc2)c(OC)c1 | inactive
CCC[C@H](N[C@@H](C)C(=O)N1[C@H](C(=O)O)C[C@@H]2CCCC[C@@H]21)C(=O)O | inactive
COC(=O)c1ccc2c(c1)nc(NC(=O)c1ccccc1)n2CCCc1ccccc1 | inactive
CC(CNS(=O)(=O)C(C)C)c1ccc(-c2ccc(C#N)cc2)cc1 (stereo not given) | 2.59 µM (active)
O=C(NCc1ccccc1)c1ccc2c(=O)n(-c3cccc(C(F)(F)F)c3)c(=S)[nH]c2c1 | inactive
CC(C(=O)O)c1ccc(C(=O)c2cccs2)cc1 (stereo not given) | inactive
COc1ccc(Sc2ccc(NC(=O)c3ccccc3Cl)cc2C#N)cc1 | 25.9 µM (active)
